Laboratory results as given in the supplement of paper PMC8728848.
The entries come from a sample that favours the strongest signals as a whole.

Experiments:
Experiment in all cases: glycan array binding signal (z-score within array); higher = stronger binding
Conditions in all cases: glycan notation: IUPAC condensed, linker removed
[1] = target: Fuc(a1-2)Gal(b1-3)[Fuc(a1-4)]GlcNAc
Outline: (§1)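 The Consortium for Functional Glycomics database supplied 3228 glycan arrays, of which those lacking an available protein sequence were dropped. The binding signal, a within-array Z-score, was averaged across arrays of the same protein sequence and across linkers. Negative scores can be read as non-binding.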

Fuc(a1-2)Gal(b1-4)GlcNAc = target: Fuc(a1-2)Gal(b1-4)GlcNAc
Outline: as §1

[2] = target: Fuc(a1-2)Gal(b1-4)GlcNAc(b1-2)Man(a1-6)[Gal(b1-4)GlcNAc(b1-2)Man(a1-3)]Man(b1-4)GlcNAc(b1-4)GlcNAc
Outline: as §1

[3] = target: Fuc(a1-2)Gal(b1-4)GlcNAc(b1-3)Gal(b1-4)GlcNAc
Outline: as §1

[4] = target: Fuc(a1-2)[Gal(a1-3)]Gal(b1-3)GlcNAc
Outline: as §1

Fuc(a1-3)GlcNAc = target: Fuc(a1-3)GlcNAc
Outline: as §1

[5] = target: Fuc(a1-3)[Gal(b1-4)]GlcNAc(b1-4)Gal(b1-4)[Fuc(a1-3)]GlcNAc(b1-4)Gal(b1-4)[Fuc(a1-3)]GlcNAc
Outline: as §1

Gal(a1-3)Gal(b1-4)Glc = target: Gal(a1-3)Gal(b1-4)Glc
Outline: as §1

[6] = target: Gal(a1-3)[Gal(a1-4)]Gal(b1-4)GlcNAc
Outline: as §1

Gal(b1-4)Glc = target: Gal(b1-4)Glc
Outline: as §1

[7] = target: Gal(b1-4)GlcNAc(b1-6)Gal(b1-4)GlcNAc
Outline: as §1

Gal6S(b1-4)Glc = target: Gal6S(b1-4)Glc
Outline: as §1

[8] = target: GalNAc(b1-3)Gal(a1-4)Gal(b1-4)GlcNAc
Outline: as §1

GalNAc(b1-3)GalNAc = target: GalNAc(b1-3)GalNAc
Outline: as §1

[9] = target: GlcNAc(a1-6)Gal(b1-4)GlcNAc
Outline: as §1

Man(a1-2)Man(a1-3)Man = target: Man(a1-2)Man(a1-3)Man
Outline: as §1

[10] = target: Man(a1-2)Man(a1-3)[Man(a1-6)]Man(a1-6)[Man(a1-2)Man(a1-3)]Man(b1-4)GlcNAc(b1-4)GlcNAc
Outline: as §1

[11] = target: Man(a1-3)[Man(a1-6)]Man(a1-6)[Man(a1-3)]Man
Outline: as §1

[12] = target: Neu5Ac(a2-3)Gal(b1-3)GlcNAc(b1-3)Gal(b1-3)GlcNAc
Outline: as §1

[13] = target: Neu5Ac(a2-3)Gal(b1-3)GlcNAc6S
Outline: as §1

[14] = target: Neu5Ac(a2-6)Gal(b1-4)GlcNAc(b1-2)Man(a1-3)[GlcNAc(b1-2)Man(a1-6)]Man(b1-4)GlcNAc(b1-4)GlcNAc
Outline: as §1

[15] = target: Neu5Ac(a2-6)Gal(b1-4)GlcNAc(b1-2)Man(a1-3)[Neu5Ac(a2-6)Gal(b1-4)GlcNAc(b1-2)Man(a1-6)]Man(b1-4)GlcNAc(b1-4)GlcNAc
Outline: as §1

[16] = target: Neu5Gc(a2-3)Gal(b1-3)GlcNAc
Outline: as §1

[17] = target: Neu5Gc(b2-6)Gal(b1-4)GlcNAc
Outline: as §1

B1: Mannose Binding Protein (Lactobacillus plantarum) (protein)
chain: AERSEAALTHVDKDNFLKYFSLNGSATYDAKTGIVTITPNQNNQVGNFSLTSKIDMNKSFTLTGQVNLGSNPNGADGIGFAFHSGNTTDVGNAGGNLGIGGLQDAIGFKLDTWFNSYQAPSSDKNGSEISSTNSNGFGWNGDSANAPYGTFVKTSNQEISTANGSKVQRWWAQDTGESQALSKADIDGNFHDFVVNYDGATRTLTVSYTQASGKVLTWKTTVASSYQAMAMVVSASTGAAKNLQQFKLTSFDFQEAATVNVKYVDTTGHQLAQG
glycan array binding signal (z-score) [1]: -0.167 | glycan array binding signal (z-score) (Fuc(a1-2)Gal(b1-4)GlcNAc): -0.102 | glycan array binding signal (z-score) [2]: -0.749 | glycan array binding signal (z-score) [3]: -0.358 | glycan array binding signal (z-score) [4]: -0.696 | glycan array binding signal (z-score) (Fuc(a1-3)GlcNAc): -0.141 | glycan array binding signal (z-score) [5]: -0.071 | glycan array binding signal (z-score) (Gal(a1-3)Gal(b1-4)Glc): 13.6 | glycan array binding signal (z-score) [6]: -0.551 | glycan array binding signal (z-score) (Gal(b1-4)Glc): -0.319 | glycan array binding signal (z-score) [7]: -0.654 | glycan array binding signal (z-score) (Gal6S(b1-4)Glc): 0.521 | glycan array binding signal (z-score) [8]: 4.17 | glycan array binding signal (z-score) (GalNAc(b1-3)GalNAc): 2.15 | glycan array binding signal (z-score) [9]: -0.056 | glycan array binding signal (z-score) (Man(a1-2)Man(a1-3)Man): 3.36 | glycan array binding signal (z-score) [10]: 0.227 | glycan array binding signal (z-score) [11]: 1.77 | glycan array binding signal (z-score) [12]: -0.526 | glycan array binding signal (z-score) [13]: -0.327 | glycan array binding signal (z-score) [14]: -0.444 | glycan array binding signal (z-score) [15]: -0.324 | glycan array binding signal (z-score) [16]: -0.785 | glycan array binding signal (z-score) [17]: 1.04
